The full list was thinned out, with hits kept by preference.
PTAP TSG101 blk – blocks PTAP/TSG101 interaction to inhibit HIV-1 budding; Potency, µM (top dose mostly 115 µM), actives largely listed as inhibitors; Fluorescence polarization, FITC-PTAP peptide / Tsg101 binding; 340,000 tested, under 10 active; AID 493005; active = well fitted inhibition curve with a large enough effect in the main read-out, with a control signal flat, not every such curve was filed as active; inconclusive = small, poorly fitted or top-dose-only effect, or effect the other way, or a change in a side signal; inactive = no such curve, though single readings can be large or run the other way
Target sequence (Q99816 whole entry, looked up): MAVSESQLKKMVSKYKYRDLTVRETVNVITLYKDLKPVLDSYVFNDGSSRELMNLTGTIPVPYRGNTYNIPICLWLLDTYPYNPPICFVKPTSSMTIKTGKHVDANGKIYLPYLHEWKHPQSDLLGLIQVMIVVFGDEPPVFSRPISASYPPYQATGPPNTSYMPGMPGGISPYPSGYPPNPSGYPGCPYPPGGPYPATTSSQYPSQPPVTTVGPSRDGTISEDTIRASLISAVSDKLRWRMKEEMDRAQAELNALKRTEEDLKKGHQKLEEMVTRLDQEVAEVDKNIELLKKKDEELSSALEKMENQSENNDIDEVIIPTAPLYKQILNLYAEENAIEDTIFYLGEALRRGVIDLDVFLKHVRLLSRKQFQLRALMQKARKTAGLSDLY
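Fluorescence anisotropy tracks displacement of a FITC-tagged PTAP peptide (50 nM) from the Tsg101 binding domain (10 uM), following a 20 min room-temperature incubation at pH 7.5.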
Epigenetic reg – regulators of epigenetic silencing causing reporter derepression in mouse cells | actives 0.2% (n = 280,000) | murine LDR cells, GFP reporter derepression, 30 h | Potency, µM (top dose mostly 53.9 µM), most hits filed as activators; note: nearly all actives have a fitted effect of over 60% in size
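Reporter derepression read as number of fluorescent GFP-positive objects, 20-120 um in size, counted by laser-scanning cytometer. Mouse LDR line with an epigenetically silenced CMV-GFP locus; compound incubation 30 h, 37 C.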
Apoferritin bind – binds horse apoferritin like a general anesthetic; P02791; apoferritin/1-aminoanthracene competitive binding, fluorescence; Potency, µM (titrated, usually from 77.5 µM), actives largely listed as inhibitors; actives 0.074% (n = 350,000); AID 485281; note: nearly all actives have a fitted effect of over 20% in size
Target sequence (P02791 2-175 limits assumed): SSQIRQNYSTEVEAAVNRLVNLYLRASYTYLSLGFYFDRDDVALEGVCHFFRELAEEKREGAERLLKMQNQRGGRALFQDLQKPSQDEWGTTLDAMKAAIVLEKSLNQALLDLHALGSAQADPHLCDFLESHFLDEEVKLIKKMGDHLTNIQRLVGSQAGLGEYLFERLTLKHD
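Concentration-response curves derived by four-parameter Hill fitting of normalized fluorescence, where compounds displaced 1-AMA from 10 uM horse apoferritin following a brief 10 min room-temperature incubation; propofol titration acted as positive control.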
HTT ATP protect – protects HTT-Q103 PC12 cells, measured by ATP; Potency, µM (titrated, usually from 56.4 µM), actives largely listed as activators; actives 0.14% (n = 230,000); PC12 HTT-Q103 induced, cytoprotection, ATP luminescence, 40 h; AID 1471; note: nearly all actives have a fitted effect of over 45% in size
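Rat PC12, Q103 Htt exon1-GFP fusion, ecdysone promoter; tebufenozide inducer 100 nM final; compound titration; qHTS, 1500 cells/well; ATPlite luminescent read.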
PINK1 modulator – modulators of PINK1 expression. actives 0.2% (n = 410,000). PINK1 immunofluorescence, high-content cytometry, 24 h. Potency, µM (highest dose often 76.6 µM), usual class: activators; active = well fitted activation curve with a large enough effect; inconclusive = small, poorly fitted or top-dose-only effect; cell line not stated here; note: nearly all actives have a fitted effect of over 65% in size
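Stable cell line, 250 cells/well, 12 h attachment; compounds pinned at 5 concentrations, 24 h; CCCP control. Fixed with nuclear dye, primary antibodies 12 h at 10 degrees C, secondary plus cell stain; laser-scanning cytometer read.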
HttQ103 aggreg – inhibitors of mutant huntingtin aggregate formation in PC12 cells; PC12 HttQ103-GFP aggregates, Acumen cytometry, 40 h; Potency, µM (doses to about 46.1 µM), usual class: inhibitors; actives 1.1% (n = 220,000); AID 1688; note: nearly all actives have a fitted effect of over 60% in size
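Huntingtin Q103 exon 1–GFP aggregates in induced PC12 cells (100 nM tebufenozide) were quantified by cytometry from lysates, with compounds dosed in titration.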
Large screens that a line does not name were inactive. Unless noted, calls come from the whole dose curve; as a rule, active = well fitted curve in the direction sought with a large enough effect; inconclusive = small, poorly fitted or top-dose-only effect, or another doubt; inactive = no such curve, though single readings can be large; an effect the other way counts as inactive or inconclusive.

Cc1ccc2nc(CC(O)(c3ccccc3)c3ccccc3)ccc2c1	none (no result: PTAP TSG101 blk, Epigenetic reg, Apoferritin bind, HTT ATP protect, HttQ103 aggreg)
Cc1cc(Br)ccc1NC(=O)C1CCCN(S(=O)(=O)c2cccc3nonc23)C1 (centres undefined)	Epigenetic reg inconclusive (no result: PTAP TSG101 blk, HTT ATP protect, HttQ103 aggreg)
CN(c1ncnc(N)c1[N+](=O)[O-])C1CCCCC1	Apoferritin bind inconclusive (no result: Epigenetic reg, HTT ATP protect, HttQ103 aggreg)
COc1cc(C(=O)Oc2ccccc2/C=N/NC(=O)c2ccc(Cl)cc2Cl)cc(OC)c1OC	HttQ103 aggreg 6.3µM
CSC1=NSC2=NC(=O)/C(=C\c3coc4ccccc4c3=O)C(=N)N12	PTAP TSG101 blk 35.5µM
COc1ccccc1-n1c(=O)oc2ccc(Cl)cc2c1=O	Apoferritin bind inconclusive, PINK1 modulator inconclusive, HttQ103 aggreg 7.08µM
c1ccc(-c2csc3nnc(SCc4ccc5c(c4)OCO5)n23)cc1	HttQ103 aggreg 10µM
CN(C1CCCCC1)S(=O)(=O)c1ccc(NC(=O)CCC(=O)O)cc1	none
CCOC(=O)c1cccc(NC(=O)N2Cc3ccccc3Oc3ncccc32)c1	Apoferritin bind inconclusive (no result: PTAP TSG101 blk, HTT ATP protect, HttQ103 aggreg)
O=C(CCSc1nnc2scc(-c3ccccc3)n12)NCc1ccc2c(c1)OCO2	none
Cc1nc(CC(=O)Nc2ccc(C(N)=O)cc2)cs1	none (no result: PTAP TSG101 blk, HTT ATP protect, HttQ103 aggreg)
CCN1CCCC1CNC(=O)c1cnn(-c2nccc(-c3cccs3)n2)c1C(C)C (centres undefined)	none (no result: PTAP TSG101 blk, Epigenetic reg, Apoferritin bind, HTT ATP protect, HttQ103 aggreg)
CC(C)CC(NC(=O)OCc1ccccc1)C(=O)NC(Cc1c[nH]c2ccccc12)C(=O)O (centres undefined)	none (no result: PTAP TSG101 blk, Epigenetic reg, Apoferritin bind, HTT ATP protect, HttQ103 aggreg)
O=C(c1ccc2c(c1)OCCO2)N1CCN(c2nc(-c3cccs3)nc3ccccc23)CC1	none (no result: PTAP TSG101 blk, Epigenetic reg, Apoferritin bind, HTT ATP protect, HttQ103 aggreg)
COc1cccc2ccc(CC(O)(c3ccccc3)c3ccccc3)nc12	PINK1 modulator 40µM (no result: PTAP TSG101 blk, Epigenetic reg, Apoferritin bind, HTT ATP protect, HttQ103 aggreg)
O=[N+]([O-])/C(=C\Nc1ccccc1Cl)S(=O)(=O)c1ccccc1	none (no result: PTAP TSG101 blk, PINK1 modulator)
Cc1nn(-c2ccccc2)c(Cl)c1CN(C(=O)CCl)c1cccc2ccccc12	HttQ103 aggreg 13µM
COc1ccc(CN2CCOc3ccc(CN4CCC(Oc5cccnc5)CC4)cc3C2)c(F)c1	none (no result: PTAP TSG101 blk, Epigenetic reg, Apoferritin bind, HTT ATP protect, HttQ103 aggreg)
COc1cc(CN2CCCC(n3cc(C(=O)N4CCCCC4)nn3)C2)cc2c1OCO2 (centres undefined)	none (no result: PTAP TSG101 blk, Epigenetic reg, Apoferritin bind, HTT ATP protect, HttQ103 aggreg)
CCOc1ccc(NC(=O)Cn2c(=O)n(Cc3ccccc3)c(=O)c3sc4ccccc4c32)cc1	none (no result: PTAP TSG101 blk, HTT ATP protect, HttQ103 aggreg)
c1ccc2c(NC3CCNCC3)nc(-c3ccoc3)nc2c1	none (no result: PTAP TSG101 blk, Epigenetic reg, Apoferritin bind, HttQ103 aggreg)
C/C(=N\NC(=O)c1cc(-c2cccs2)nc2ccccc12)c1ccccn1	Epigenetic reg inconclusive, HttQ103 aggreg 0.89µM
O=c1c(-c2ccccc2)c1-c1ccccc1	HTT ATP protect 11µM, HttQ103 aggreg 14µM (no result: PTAP TSG101 blk, PINK1 modulator)
C=CCN1C(=O)/C(=C2/Sc3ccc(OC)cc3N2C)SC1=Nc1cccc(O)c1	Epigenetic reg 10µM, PINK1 modulator inconclusive
CC(=O)N[C@@H](CC(=O)O)C(=O)O	PTAP TSG101 blk inconclusive, HTT ATP protect inconclusive (no result: HttQ103 aggreg)
COc1ccc(NC(=O)c2cn3c4c(ccc(Cl)c4c2=O)OC(C)C3)cc1OC (centres undefined)	Epigenetic reg 18µM (no result: PTAP TSG101 blk, HTT ATP protect, HttQ103 aggreg)
COc1cc(-c2nc(S(=O)(=O)c3ccc(C)cc3)c(N(C)C)o2)cc(OC)c1OC	HTT ATP protect 0.89µM (no result: HttQ103 aggreg)
O=C(N/N=C/c1cnc(N2CCCCC2)s1)c1ccc(Cl)cc1	PINK1 modulator 28.2µM
